Data published in PubChem BioAssay.
A number with no mark means an inactive call. The rule behind the calls is not given here.

The compounds below were run against L-lactate dehydrogenase (Plasmodium falciparum (isolate CDC / Honduras)) (UniProt Q27743) (assay: PfLDH activity inhibition – cell lysate, 3D7 strain, counter-screen for P. falciparum growth inhibition project (AID 2304;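 note: 0% = vehicle and 100% = reference inhibitor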)). Conditions: P. falciparum 3D7 crude extract, LDH APAD/NBT absorbance; at 2 µM; hits give high values.
Sequence of L-lactate dehydrogenase (Plasmodium falciparum (isolate CDC / Honduras)) (Q27743 whole entry, looked up): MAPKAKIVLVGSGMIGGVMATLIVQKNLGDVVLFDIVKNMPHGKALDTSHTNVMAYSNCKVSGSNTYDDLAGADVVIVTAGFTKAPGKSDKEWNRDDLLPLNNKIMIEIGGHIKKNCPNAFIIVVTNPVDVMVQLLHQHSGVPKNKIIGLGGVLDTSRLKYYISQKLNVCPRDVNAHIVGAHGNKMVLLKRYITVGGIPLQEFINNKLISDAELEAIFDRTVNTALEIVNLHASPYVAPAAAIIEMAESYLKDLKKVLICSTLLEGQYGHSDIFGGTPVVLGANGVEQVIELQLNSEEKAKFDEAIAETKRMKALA

Row | Compound | inhibition
1 | Cc1ccccc1N1CCN(c2ccc(C(=O)NC(C)C)cn2)CC1 | -2%
2 | COc1ccc2nccc([C@@H](O)CN3CCC(NC(=O)c4ccc(C5(C(F)(F)F)N=N5)cc4)CC3)c2c1 | -8%
3 | Cc1ccccc1C1CCN(C2CCC(NC(=O)/C=C/c3ccc(Cl)cc3)CC2)CC1 (centres undefined) | 4%
4 | Cc1cccc2[nH]c(-c3ccc(-c4ccc(CN5CCCC(O)C5)cc4)s3)nc12 (centres undefined) | -1%
5 | COc1cc(NC(=O)/C=C/c2cc(F)cc(F)c2F)cc(OCCN2CCC3(CC2)OCCO3)c1 | -3%
6 | Cc1ccccc1Cc1cccc(/N=C(\N)Nc2ccc(Cl)cc2)n1 | -7%
7 | CCCCCC(C)NC[C@@H](O)[C@H](Cc1ccccc1)NC(=O)c1cc(NCC)cc(N2CCCCS2(=O)=O)c1 (some centres undefined) | 0%
8 | O=[N+]([O-])c1ccc(C=NNc2nc(Nc3ccccc3)nc(Nc3ccccc3)n2)o1 | -4%
9 | CCNc1cc(C(=O)N[C@@H](Cc2cccc(Cl)c2)[C@H](O)CNC(C)CCCC(C)C)cc(N2CCCCS2(=O)=O)c1 (some centres undefined) | -1%
10 | CN(C)Cc1ccc(-c2ccc3ccnc(N)c3c2)cc1 | -1%
11 | O=C(Nc1ccc(N2CCNCC2)cc1)c1ccn2ncc(-c3cccc(Cl)c3)c2n1 | -2%
12 | COc1ccc(-c2ccc(NC(=O)c3cccc(Cl)c3)cc2)cc1CN1CCCN(C)CC1 | 8%
13 | CCC(C)c1ccc(-n2c(Nc3ccccc3)nc3cc(S(N)(=O)=O)ccc32)cc1 (centres undefined) | 4%
14 | Cc1c(C(=O)Nc2cc(Sc3ccc(F)cc3)cc([N+](=O)[O-])c2)sc2ncn(Cc3cccc(F)c3)c(=O)c12 | 5%
